Measurements published in PubChem BioAssay (NCI).
The panel holds about 79,000 compounds, 15% with a hit somewhere; the sample as a whole holds those more often. The source made the active and inactive calls. No stated cut-off is given here; in the data, active means growth inhibition above about 70%; inactive means the rest.

What was measured:
[1] = NCI Yeast Anticancer Drug Screen. Data for the rad52 strain (AID 147);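 further: 0% = growth of vehicle-treated control cultures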; settings: S. cerevisiae rad52 mutant growth inhibition, hits give high values
Method in brief: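 Vehicle-treated cultures served as the reference for growth inhibition of compound-exposed yeast bearing a DNA repair mutation.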

[2] = NCI Yeast Anticancer Drug Screen. Data for the rad50EPP+ strain (AID 151);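 further: 0% = growth of vehicle-treated control cultures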; settings: S. cerevisiae rad50 mutant strain, hits give high values
Method in brief: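 In this screen, rad50EPP+ yeast were exposed to compounds. Growth inhibition was scored against vehicle-treated controls.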

[3] = NCI Yeast Anticancer Drug Screen. Data for the mgt1 strain (AID 153); settings: S. cerevisiae mgt1 mutant growth inhibition, hits give high values
Method in brief: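 mgt1 strain exposed; growth vs vehicle control recorded as inhibition.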

[4] = NCI Yeast Anticancer Drug Screen. Data for the rad50 strain (AID 155);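 further: 0% = growth of vehicle-only cultures of the same strain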; settings: S. cerevisiae rad50 strain growth inhibition, hits give high values
Method in brief: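 Yeast carrying a defined DNA repair defect were exposed to test compounds, and growth was compared with vehicle-treated controls to give percent inhibition.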

[5] = NCI Yeast Anticancer Drug Screen. Data for the mec2-1 strain (AID 157); settings: S. cerevisiae mec2-1 strain, hits give high values
Method in brief: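 Vehicle-treated cultures served as reference for growth inhibition of compound-exposed mec2-1 yeast.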

[6] = NCI Yeast Anticancer Drug Screen. Data for the rad14 strain (AID 159);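 further: 0% = growth of vehicle-treated control cultures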; settings: S. cerevisiae rad14 strain growth inhibition, hits give high values
Method in brief: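 Yeast cells carrying a defined DNA-repair defect were exposed to compounds, and growth inhibition was calculated relative to vehicle-treated control cultures.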

[7] = NCI Yeast Anticancer Drug Screen. Data for the sgs1 mgt1 strain (AID 161);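 further: 0% = growth of cultures given vehicle only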; settings: S. cerevisiae sgs1 mgt1 strain, hits give high values
Method in brief: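 Genetically altered yeast, compound exposure, growth inhibition relative to vehicle.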

[8] = NCI Yeast Anticancer Drug Screen. Data for the CLN2oe strain (AID 163);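 further: 0% = growth of vehicle-only control cultures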; settings: S. cerevisiae CLN2oe strain, hits give high values
Method in brief: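 Inhibition relative to vehicle-treated yeast is reported. Cells: strain with genetic alteration in cell-cycle control, grown with compound.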

[9] = NCI Yeast Anticancer Drug Screen. Data for the cln2 rad14 strain (AID 165);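 further: 0% = growth equal to vehicle treated cultures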; settings: S. cerevisiae cln2 rad14 strain, hits give high values
Method in brief: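 Each compound was tested on cln2 rad14 yeast. Inhibition of growth was calculated against vehicle-exposed controls.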

[10] = NCI Yeast Anticancer Drug Screen. Data for the bub3 strain (AID 167); settings: S. cerevisiae bub3 mutant strain, hits give high values
Method in brief: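 Compounds were applied to a genetically altered yeast strain carrying a cell-cycle control defect. Growth inhibition was scored against vehicle-treated controls.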

[11] = NCI Yeast Anticancer Drug Screen. Data for the wt2 strain (AID 169);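 further: 0% = growth of vehicle-treated yeast cultures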; settings: S. cerevisiae wt2 strain growth inhibition, hits give high values
Method in brief: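 Inhibition of yeast growth was determined after compound treatment, normalised to controls receiving only vehicle.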

[12] = NCI Yeast Anticancer Drug Screen. Data for the mlh1 strain (AID 171);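 further: 0% = growth of vehicle-treated control cultures of the same strain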; settings: S. cerevisiae mlh1 strain growth inhibition, hits give high values
Method in brief: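 Vehicle-normalised growth inhibition of a repair- or checkpoint-altered yeast strain following compound treatment.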

[13] = NCI Yeast Anticancer Drug Screen. Data for the sgs1 strain (AID 173);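 further: 0% = growth of vehicle-only control cultures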; settings: S. cerevisiae sgs1 mutant, hits give high values
Method in brief: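 Screen format: yeast with repair or checkpoint alterations, compound exposure, growth read relative to vehicle.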

[14] = NCI Yeast Anticancer Drug Screen. Data for the mlh1 rad18 strain (AID 175); settings: S. cerevisiae mlh1 rad18 strain growth inhibition, hits give high values
Method in brief: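 Vehicle-treated cultures served as the reference for growth inhibition in a yeast strain carrying DNA damage repair alterations exposed to each compound.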

[15] = NCI Yeast Anticancer Drug Screen. Data for the wt1 strain (AID 149);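 further: 0% = growth of vehicle-treated wt1 cultures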; settings: S. cerevisiae wt1 strain (SPY 50644) growth inhibition, hits give high values
Method in brief: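 Yeast wt1 strain exposed to compounds; growth inhibition measured relative to vehicle-treated controls.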

[16] = NCI Yeast Anticancer Drug Screen. Data for the rad18 strain (AID 177); settings: S. cerevisiae rad18 mutant growth inhibition, hits give high values
Method in brief: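 Test articles were incubated with altered yeast defective in DNA damage repair. Results are given as inhibition of growth versus vehicle.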

[17] = at 5.0 µM (retest, dose inferred, filed as 0.5)
[18] = at 50.0 µM (retest, dose inferred, filed as 5.0)

Measured: growth inhibition

CCN(CC)CC(O)c1ccc2ccc3ccccc3c2c1 (stereo not drawn)
active: [4]; at 50.0 µM 70.9% | [6]; at 100.0 µM 70% | [10]; [18] 71%
inactive: [1]; at 1.2 µM 3% | [1]; at 3.7 µM 7% | [1]; at 11.0 µM 14% | [1]; at 33.0 µM 14% | [1]; at 100.0 µM 46% | [2]; at 1.2 µM -1% | [2]; at 3.7 µM 1% | [2]; at 11.0 µM 2% | [2]; at 33.0 µM -1% | [2]; at 100.0 µM -11% | [3]; at 1.2 µM 2% | [3]; at 3.7 µM 4% | [3]; at 11.0 µM 6% | [3]; at 33.0 µM 21% | [3]; at 100.0 µM 59% | [4]; at 1.2 µM 6% | [4]; at 3.7 µM 10% | [4]; [17] -1% | [4]; at 11.0 µM 15% | [4]; at 33.0 µM 10% | [4]; [18] 52% | [4]; at 100.0 µM 39% | [5]; at 1.2 µM 3% | [5]; at 3.7 µM 7% | [5]; [17] 15% | [5]; at 11.0 µM 11% | [5]; at 33.0 µM 15% | [5]; [18] 20% | [5]; at 50.0 µM 37.4% | [5]; at 100.0 µM 33% | [6]; at 1.2 µM 7% | [6]; at 3.7 µM 23% | [6]; at 11.0 µM 35% | [6]; at 33.0 µM 28% | [7]; [17] 16% | [7]; [18] 7% | [7]; at 50.0 µM 42.7% | [8]; at 1.2 µM 0% | [8]; at 3.7 µM 5% | [8]; at 11.0 µM 15% | [8]; at 33.0 µM 35% | [8]; at 100.0 µM 57% | [9]; [17] -22% | [9]; [18] -22% | [9]; at 50.0 µM 32% | [10]; at 1.2 µM 1% | [10]; at 3.7 µM 4% | [10]; [17] 10% | [10]; at 11.0 µM -20% | [10]; at 33.0 µM 43% | [10]; at 50.0 µM 65.2% | [10]; at 100.0 µM 45% | [11]; at 1.2 µM 2% | [11]; at 3.7 µM 8% | [11]; at 11.0 µM 17% | [11]; at 33.0 µM 21% | [11]; at 100.0 µM 36% | [12]; at 1.2 µM 8% | [12]; at 3.7 µM 8% | [12]; at 11.0 µM 16% | [12]; at 33.0 µM 16% | [12]; at 100.0 µM 40% | [13]; at 1.2 µM 8% | [13]; at 3.7 µM 17% | [13]; at 11.0 µM 34% | [13]; at 33.0 µM 48% | [13]; at 100.0 µM 64% | [14]; [17] 3% | [14]; [18] 19% | [14]; at 50.0 µM 51.1%

c1ccc2c(c1)c1ncccc1c1nccnc21
active: [1]; at 100.0 µM 72% | [4]; at 50.0 µM 76.8% | [4]; at 100.0 µM 71%
inactive: [1]; at 1.2 µM 2% | [1]; at 3.7 µM 8% | [1]; at 11.0 µM 26% | [1]; at 33.0 µM 48% | [15]; at 1.2 µM -2% | [15]; at 3.7 µM 4% | [15]; at 11.0 µM 11% | [15]; at 33.0 µM 12% | [15]; at 100.0 µM 19% | [4]; at 1.2 µM -4% | [4]; at 3.7 µM 9% | [4]; [17] -46% | [4]; at 11.0 µM 34% | [4]; at 33.0 µM 55% | [4]; [18] 53% | [5]; at 1.2 µM 1% | [5]; at 3.7 µM 0% | [5]; [17] -47% | [5]; at 11.0 µM 0% | [5]; at 33.0 µM 2% | [5]; [18] -53% | [5]; at 50.0 µM 14.7% | [5]; at 100.0 µM 4% | [6]; at 1.2 µM 3% | [6]; at 3.7 µM 3% | [6]; at 11.0 µM 23% | [6]; at 33.0 µM 16% | [6]; at 100.0 µM 11% | [7]; [17] -60% | [7]; [18] -53% | [7]; at 50.0 µM 0% | [8]; at 1.2 µM 0% | [8]; at 3.7 µM -5% | [8]; at 11.0 µM -10% | [8]; at 33.0 µM -8% | [8]; at 100.0 µM -7% | [9]; [17] -60% | [9]; [18] -59% | [9]; at 50.0 µM -40.5% | [10]; at 1.2 µM 4% | [10]; at 3.7 µM -2% | [10]; [17] -58% | [10]; at 11.0 µM -1% | [10]; at 33.0 µM -5% | [10]; [18] -60% | [10]; at 50.0 µM -0.35% | [10]; at 100.0 µM -7% | [11]; at 1.2 µM 9% | [11]; at 3.7 µM 14% | [11]; at 11.0 µM 16% | [11]; at 33.0 µM 19% | [11]; at 100.0 µM 22% | [12]; at 1.2 µM -10% | [12]; at 3.7 µM -4% | [12]; at 11.0 µM -2% | [12]; at 33.0 µM 2% | [12]; at 100.0 µM 17% | [16]; at 1.2 µM -10% | [16]; at 3.7 µM -1% | [16]; at 11.0 µM -2% | [16]; at 33.0 µM -1% | [16]; at 100.0 µM 13%
